Bioassay records (PubChem)
Anthrax LF inh2 – Bacillus anthracis LF protease inhibitors, primary screen, biochemical, multiplex microsphere, MLPCN library; Lethal factor (Bacillus anthracis), P15917; multiplex microsphere protease cleavage assay; inhibition, % at 10 µM; 0.12% of 360,000 active; further: plate controls were buffer without enzyme for full effect and enzyme alone for no effect
Autofluor counter – counter-screen for toxin protease inhibitors: compound fluorescence; compound autofluorescence counterscreen, microsphere flow cytometry; stronger effect = higher value; fluorescence intensity (test concentration not listed); 3.1% of 360,000 active; AID 624483; in the data active means fluorescence intensity above about 16000; inconclusive means no clear call, values can overlap the other calls
BoNT-F LC inh – BoNT/F light chain protease inhibitors, primary screen, biochemical, flow cytometry, MLPCN library; Multiplex microsphere protease cleavage assay; inhibition, % at 10 µM; 0.22% of 360,000 active; AID 588497, 2011; in the data active means inhibition above about 35%, passing the limit was not always enough; inconclusive means no clear call, values can overlap the other calls; further: plate controls were buffer without enzyme for full effect and enzyme alone for no effect
BoNT A protease – BoNT/A light chain protease inhibitors, primary screen, biochemical, flow cytometry, MLPCN library; Botulinum neurotoxin type A light chain protease (Clostridium botulinum A str. ATCC 3502); multiplex microsphere protease substrate cleavage; inhibition, % at 10 µM; 0.17% of 360,000 active; AID 588499, 2011; further: plate controls were buffer without enzyme for full effect and enzyme alone for no effect
GDH-TPI inh – GDH-TPI coupling enzyme inhibitors, primary screen, artefact control for M. tuberculosis FBA inhibitor project, biochemical, absorbance, full deck; 1.2% of 360,000 active; inhibition, % at 4.8 µM; GDH-TPI coupled enzyme counterscreen, NADH absorbance; in the data active means inhibition above about 30%;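 further: 0% = DMSO wells and 100% = wells lacking the enzyme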
Mtb FBA inh – Mtb FBA enzyme inhibitors, primary screen, biochemical, fluorescence, strain H37Rv; 2.3% of 360,000 active; purified M. tuberculosis FBA, fluorescence read-out; AID 588726, 2011; inhibition, % at 1 µM; Fructose-bisphosphate aldolase (Mycobacterium tuberculosis (strain ATCC 25618 / H37Rv)), …; in the data active means inhibition above about 27%;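 further: 0% = vehicle and 100% = reference inhibitor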
* hit, by the source's call; ? = inconclusive; / = no result shown; + = active, no number. Hits are enriched below; roughly 6.6% of the tested compounds scored in any of these assays. Unless noted, no stated cut-off is given here; in the data, active means inhibition above about 30%; inconclusive means no clear call, values can overlap the other calls; inactive means below that.

SMILES	Anthrax LF inh2	Autofluor counter	BoNT-F LC inh	BoNT A protease	GDH-TPI inh	Mtb FBA inh
Cc1cc(C)c(C(=O)c2ccc(C(=O)N(C(C)C)C(C)C)cc2)c(C)c1	0	22394*	-4	-6	-11	-1
Cc1ccc(NC(=O)CSc2nc3c(c(=O)[nH]2)CCC3)cc1C	-2	17130*	-2	-2	10	1
CCc1nc2ccc(C(=O)NCCCn3ccnc3)cn2c1N(C)C(=O)COc1ccccc1	-9	3938	-1	0	12	1
COc1cccc(CN2CCNC(=O)C2CC(=O)N(C)CCC2CCOCC2)c1OC (stereo not drawn)	-2	?	-1	-2	4	1
O=C(OCc1c(Cl)cccc1Cl)c1cccnc1Cl	-1	24071*	-5	?	-13	1
C=CCOc1ccc(CNc2ccc(NC(=O)CC(C)C)cc2)cc1OC	1	2030	0	0	-2	2
O=C(CCC1COc2ccccc2O1)Nc1cccnc1 (stereo not drawn)	-3	23308*	0	-2	-3	2
Cc1c(C)c2ccc(OCC(=O)Nc3nccs3)cc2oc1=O	-1	5353	-2	-1	17	65*
COc1ccc(NC(=O)CSCC(=O)N(C)Cc2ccc3c(c2)OCCO3)cc1	4	4054	1	0	-1	0
COC(=O)[C@H](C)NC(=O)NC(C)CCc1ccccc1 (stereo partly drawn)	1	21607*	2	2	1	0
COc1ccc(N/N=C(/C#N)S(=O)(=O)c2nsc(C)c2C#N)cc1	-1	2549	1	0	38*	-3
COC(=O)[C@]1(Cc2ccccc2)N[C@H](c2ccc(-c3cc(C(C)=O)cs3)cc2)[C@@H]2C(=O)N(C)C(=O)[C@@H]21	-2	3281	-10	0	34*	8
Cc1ccc(S(=O)(=O)N2CCCC2C(=O)O)s1 (stereo not drawn)	0	24047*	-4	-2	-3	-1
c1ccc(-c2cn3c(n2)CCC3)cc1	-3	2699	-6	0	-1	4
Cc1ccccc1C(=O)N=c1sccn1C	3	5142	-18	-1	-2	0
Cc1ccc(C)c(NC(=O)CCC(=O)NNC(=O)c2cccc([N+](=O)[O-])c2)c1	1	24147*	-4	?	-2	3
CC1(C)CC(=O)C2=C(C1)Nc1[nH]c(=S)[nH]c(=O)c1C2c1ccccc1 (stereo not drawn)	-1	3348	3	0	7	4
CC(=O)c1ccc(N2CCN(C(=S)Nc3cccc(F)c3)CC2)cc1	-6	2549	0	0	35*	3
CC1(C(=O)NCc2ccccc2)Cc2c(-c3cccc(C(N)=O)c3)ccnc2O1 (stereo not drawn)	-5	3545	-2	0	-5	-1
CCN1C(=O)/C(=C2\SC(=S)N(c3c(C)n(C)n(-c4ccccc4)c3=O)C2=O)c2ccccc21	-12	20899*	8	?	4	-1
O=C(c1ccc(-n2cccc2)cc1)N1CCN(Cc2ccccc2)CC1	-16	6926	-5	1	5	2
COc1ccc(C2CC(c3cccs3)n3nc(N)nc3N2)cc1 (stereo not drawn)	-9	4700	-11	1	24	135*
CS(=O)(=O)N(CC(=O)NC1CCCCCC1)Cc1ccc(Cl)cc1	4	10601	7	1	10	4
Cc1cccc(CN2CCC(Oc3ccc(C(=O)N4CCCCC4)cc3)CC2)c1	-1	6654	-1	-3	-1	3
c1ccc(COC2COC3C(OCc4ccccc4)COC23)cc1 (stereo not drawn)	2	3874	-6	-1	-4	-1
SMILES	Anthrax LF inh2	Autofluor counter	BoNT-F LC inh	BoNT A protease	GDH-TPI inh	Mtb FBA inh
Cc1cccc(OCCSc2nncn2C)c1	1	4165	-3	0	-6	2
CC(C)C(NC(=O)COc1ccc2ccccc2c1)C(=O)N/N=C/C=C/c1ccccc1 (stereo not drawn)	2	22567*	-1	-1	12	4
COc1cc(C(=O)Nc2cc(-c3cn4cccnc4n3)ccc2C)cc(OC)c1OC	-2	4553	-2	0	12	+
O=C(CN1CCCCC1)N/N=C/c1ccc(Cl)cc1Cl	3	3971	42*	3	11	4
COc1ccc2nc(N3C(=O)CNC3=S)sc2c1	/	/	/	/	64*	1
Cc1oc2cc3oc(=O)c(CC(=O)NCCCC(=O)O)c(C)c3cc2c1C	-16	4100	7	0	7	6
O=C(O)CSC1CC(=O)N(c2ccc(Br)cc2)C1=O (stereo not drawn)	11	3148	14	-1	12	3
COc1ccc(C2CC(c3ccccc3F)=NN2c2ccc(S(N)(=O)=O)cc2)cc1 (stereo not drawn)	3	3626	-5	0	-9	156*
CCOC(=O)[C@]12CCCC=C1N(Cc1ccco1)C(=O)[C@H](CC(=O)NCCc1ccccc1OC)C2	-8	5861	-6	0	/	/
COc1ccc(C(=O)OCC(=O)NCC2CCCO2)cc1S(=O)(=O)N1CCCc2ccccc21 (stereo not drawn)	-1	4631	2	-1	-1	-2
CCC(Sc1nc(C)cc(=O)[nH]1)C(=O)Nc1nc(-c2ccccc2)cs1 (stereo not drawn)	-2	22493*	-3	-1	1	0
COc1ccc(NC(=O)CSc2nnc(Cc3cccs3)n2-c2ccc(C)cc2)cc1	-1	23035*	1	?	5	-1
O=C(O)c1ccc(N/N=C/C=C/c2ccccc2)cc1	2	4601	-3	-1	33*	2
CCc1cc(=O)oc2cc3oc(C)c(C)c3cc12	1	19139*	5	?	0	3
O=C(NCc1cccs1)c1ccc(Cl)s1	-1	24555*	-4	-2	-2	-5
Nc1cc(Cl)nc(N/N=C/c2ccc([N+](=O)[O-])cc2)n1	0	1928	-5	0	33*	-4
c1ccc(-c2nc3nc4ccccc4nc3n2Cc2ccco2)cc1	-4	4715	-7	0	26	3
COCCSc1ccccc1C(=O)NCC1CCCO1 (stereo not drawn)	1	5605	2	0	6	0
COc1cc(=O)[nH]c(SCc2c(F)c(F)c(F)c(F)c2F)n1	2	18910*	3	2	-1	0
Cc1ccc(S(=O)(=O)OCCC2=CC(=O)CCN2Cc2ccccc2)cc1	-1	4755	2	0	0	4
COc1cc(SC)ccc1C(=O)NCCOc1ccc(Cl)cc1	-1	2391	-1	0	13	-2
CCN(CC)C(=O)c1cccc(NC(=O)c2ccccc2OCc2c(C)noc2C)c1	-3	5856	-6	-1	-2	1
CCN(CC)CCn1c(-c2ccccc2)nc(=S)c2c1CC(C)(C)OC2	0	4105	-8	0	26	-2
COCCNC(=O)c1ccc2c(=O)n(Cc3ccco3)c(SCC(=O)NC3CCCC3)nc2c1	-9	21828*	4	1	-1	2
